Screening results deposited in PubChem by National Center for Advancing Translational Sciences (NCATS).
Compounds with a hit are over-represented: about 2.4% of the library has one in this group of screens.
D2 ag-1: Beta-Arrestin HTS for Positive Allosteric Modulators of the Human D2 Dopamine Receptor: Agonists. D(2) dopamine receptor (Homo sapiens), P14416. DiscoveRx PathHunter D2 beta-arrestin, luminescence, 90 min; 100% = 57 uM dopamine signal. activation, % (no concentration beside the values). 360,000 compounds, 0.084% hits. AID 624465, 2012; in the data active means activation above about 40%; inconclusive means between about 15% and that limit
Target sequence (P14416 whole entry, looked up): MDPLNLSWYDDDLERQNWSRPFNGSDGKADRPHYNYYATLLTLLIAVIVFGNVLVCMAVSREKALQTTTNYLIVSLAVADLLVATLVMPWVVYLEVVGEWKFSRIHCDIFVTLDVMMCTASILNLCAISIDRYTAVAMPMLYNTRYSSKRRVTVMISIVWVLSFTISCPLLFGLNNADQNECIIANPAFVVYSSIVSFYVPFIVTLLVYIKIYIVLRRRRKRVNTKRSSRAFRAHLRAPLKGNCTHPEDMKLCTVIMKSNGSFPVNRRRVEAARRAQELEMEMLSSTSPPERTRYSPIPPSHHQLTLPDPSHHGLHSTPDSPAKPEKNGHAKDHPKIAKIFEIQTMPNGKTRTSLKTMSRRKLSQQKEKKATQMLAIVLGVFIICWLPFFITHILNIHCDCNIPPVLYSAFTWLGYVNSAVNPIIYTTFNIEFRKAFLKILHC
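Agonist mode: compounds alone added to overnight-plated D2 PathHunter cells for 90 min at 37 C, with 57 uM final dopamine (EC100) defining full response. Beta-arrestin recruitment detected by chemiluminescent reagent, read after 1 h at ambient temperature.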
D2 antagonist: HTS Assay for Allosteric Antagonists of the Human D2 Dopamine Receptor: Primary Screen for Antagonists; inhibition, % at 10 µM; D(2) dopamine receptor (Homo sapiens), P14416; 340,000 compounds, 2% hits; HEK293 TREx D2 cells, calcium flux, dopamine EC80; in the data active means inhibition above about 30%; inactive means below that, where a call was filed
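Read-out: kinetic calcium fluorescence (1 cycle/s) in inducible HEK293 T-REx D2 cells after an EC80 dopamine addition that followed 180 s compound preincubation. Loss of the dopamine response indicates antagonism.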
D2 PAM-1: HTS Assay for Positive Allosteric Modulators of the Human D2 Dopamine Receptor: Primary Screen for Potentiators; D(2) dopamine receptor (Homo sapiens), P14416; HEK293 T-REx D2, calcium flux, EC20 dopamine potentiation; potentiation, % at 10 µM; 340,000 compounds, 0.34% hits;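 active means potentiation over 3 SD above the plate norm, cut at about 30% in these data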
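Cells plated with tetracycline inducer and held overnight at 30 C; calcium dye loaded 30–90 min at room temperature; baseline taken, compound added and read 180 s; EC20 dopamine then added and read 180 s.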
D2 PAM-2: Beta-Arrestin HTS for Positive Allosteric Modulators of the Human D2 Dopamine Receptor: Potentiators; DiscoveRx D2 beta-arrestin cells, luminescence, 90 min; 100% = 57 uM dopamine signal; potentiation, % (test concentration not listed); 360,000 compounds, 0.23% hits; AID 624464, 2012; in the data active means potentiation above about 50%; inconclusive means mostly about 30% to 49%
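PathHunter beta-arrestin assay in DiscoveRx D2 cells. Compounds were added with an EC20 of dopamine (50 nM final) for 90 min at 37 deg C. Luminescence was read 1 h after detection reagent, with 57 uM dopamine as the EC100 control.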
D2 ag-2: HTS Assay for Allosteric Agonists of the Human D2 Dopamine Receptor: Primary Screen for Agonists | activation, % at 2 µM | 340,000 compounds, 0.53% hits | HEK293 T-REx D2 cells, calcium flux agonist mode | AID 485358, 2010;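 active means activation over 3 SD above normal in the single-dose calcium agonist read, cut at about 30% in these data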
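Tetracycline-induced HEK293 Trex cells with D2 receptor force-coupled to calcium signaling, plated overnight at 30 C and loaded with no-wash calcium dye. Calcium flux read kinetically for 180 s after compound addition; responses flag agonists.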
Of the large screens only hits and unclear results are named; the others gave an inactive call.

Cc1cc(C)cc(NC(=O)CCC(=O)Nc2nnc(C(C)C)s2)c1	D2 antagonist 33
N/C(=N\OC(=O)c1ccc2c(c1)OCO2)c1cccnc1	D2 ag-1 inconclusive, D2 PAM-2 79.1
CC(=O)N1c2ccccc2C(=O)C1N1CCN(c2cc(Cl)ccc2C)CC1 (configuration not stated)	none (no result: D2 ag-1, D2 antagonist, D2 PAM-2)
Cn1nnc2cc(C(=O)N3CCCCCC3)ccc21	none
CC1=C(C(=O)N2CCN(c3cccc(Cl)c3)CC2)C2(CCCCC2)OC1=O	none (no result: D2 ag-1, D2 antagonist, D2 PAM-2)
C=CCNC(=S)NNC(=O)c1ccc(OCCC)cc1	none
COC(=O)c1ccc(CNC(=O)c2ccc3c(c2)NC(=O)CS3)cc1	D2 antagonist 37.2
COc1cc(N)c(Cl)cc1C(=O)OCC(=O)c1cccs1	D2 antagonist 33
CC1CCN(c2ccc(C(F)(F)F)cc2N)CC1	none
O=C(N/N=C/C=C/c1ccccc1[N+](=O)[O-])c1cccs1	D2 antagonist 39.2
Cc1ccc(C(=O)c2cn(CC(=O)Nc3ccc(C)cc3Cl)c3nc(C)ccc3c2=O)cc1	none (no result: D2 ag-1, D2 antagonist, D2 PAM-2, D2 ag-2)
O=C1C=C(c2ccc3ncccc3c2)C[C@@H](c2ccc(Cl)cc2)C1	none
CCCCNCCOCCOc1ccc(C)cc1[N+](=O)[O-]	none
CCN(CC)CCCNC(=O)c1ccc2nc(CCc3ccccc3)oc2c1	none (no result: D2 ag-1, D2 antagonist, D2 PAM-2)
Cc1cc(Cl)ccc1NC(=S)N(CCCN1CCOCC1)Cc1cccs1	none
CC1CCC(NC(=O)c2ccc3c(c2)N(Cc2cccc(Cl)c2)C(=O)c2ccccc2S3=O)CC1 (configuration not stated)	none (no result: D2 ag-1, D2 antagonist, D2 PAM-2)
COc1ccccc1CN=c1c([N+](=O)[O-])nn(-c2ccc3c(c2)OCCO3)n1O	D2 ag-1 inconclusive, D2 PAM-2 128.8
CC(=O)c1ccc(OCC(O)CN(C)CCOc2ccc(Br)cc2)cc1 (configuration not stated)	D2 antagonist 43.8
CC(C)c1ccc(N2C(=O)/C(=C/N(C)C)SC2=S)cc1	D2 ag-2 30
Cc1cccc(S(=O)(=O)NCCc2cn3ccccc3n2)c1	D2 antagonist 32.0
CCCC(=NCCc1c(C)[nH]c2ccccc12)C1=C(O)CC(c2ccccc2)CC1=O (configuration not stated)	none
Cc1ccc2nc(SCC(=O)N3c4ccccc4CC3C)c(C)cc2c1 (configuration not stated)	D2 PAM-1 32
O=C(c1c2c(nc3ccccc13)C(=O)N(C1CCCCC1)C2)N1CCN(c2ccc(F)cc2)CC1	none (no result: D2 ag-1, D2 antagonist, D2 PAM-2)
COc1cccc(C2CNC3(CCCC(C)C3)c3[nH]c4ccccc4c32)c1OC (configuration not stated)	none
CCN(Cc1ccccc1)C(=O)Cn1c(=O)n(-c2ccc(Cl)cc2)c(=O)c2c(C)c(C)sc21	none (no result: D2 ag-1, D2 antagonist, D2 PAM-2)
O=C(COc1ccccc1F)NC1CCN(Cc2ccccc2)CC1	D2 antagonist 48
COc1ccccc1CNS(=O)(=O)c1cc(C(=O)Nc2cccc(C(F)(F)F)c2)ccc1F	none (no result: D2 ag-1, D2 antagonist, D2 PAM-2)
COc1ccc(OC)c(NC(=O)Nc2ccc(Cl)cc2)c1	D2 antagonist 46
COc1ccc(C(=S)N2CCOCC2)cc1OC(=O)c1ccc([N+](=O)[O-])cc1	none
O=C(CCl)Nc1cccc(S(=O)(=O)NC2=NCCCCC2)c1	none (no result: D2 antagonist, D2 PAM-1, D2 ag-2)
Cc1ccc(-c2nc(NCc3ccco3)c3ccccc3n2)cc1	none
Nc1cc(Cl)nnc1Cl	D2 antagonist 35.8
CCCCn1nnnc1C(C1CC1)N1CCN(C/C=C/c2ccccc2)CC1 (configuration not stated)	none (no result: D2 antagonist, D2 PAM-1, D2 ag-2)
CC(=O)O/N=C/c1c(N2CCOCC2)n(C)c2ccccc12	D2 PAM-2 62 (no result: D2 antagonist, D2 PAM-1, D2 ag-2)
Cc1ccc(NC(=O)C2CC(=O)N(c3ccc(OC(C)C)cc3)C2)cc1 (configuration not stated)	none (no result: D2 ag-1, D2 antagonist, D2 PAM-2)
N/C(=N\OC(=O)c1ccc2ccccc2c1)c1ccccn1	D2 ag-1 inconclusive
COc1ccc(/C=C/C(=O)Nc2ccccc2C(=O)N2CCCC2)cc1	none
Cc1onc(-c2ccccc2Cl)c1C(=O)Nc1sc2c(c1C#N)CCC2	none
CC1CCN(CC2CCN(C(=O)NCc3ccccc3)CC2)CC1	none (no result: D2 ag-1, D2 antagonist, D2 PAM-2)
Cc1ccccc1-c1nc(C#N)c(N2CCC(C)CC2)o1	D2 antagonist 30.7
Cc1nn(Cc2ccc(Cl)c(Cl)c2)c(C)c1NC(=O)c1noc2c1CCc1ccccc1-2	none (no result: D2 ag-1, D2 antagonist, D2 PAM-2)
c1ccc(-c2cnc(SCCN3CCOCC3)n2CC2CCCO2)cc1 (configuration not stated)	D2 antagonist 33.8
C=C(C)Cn1c(SCC(=O)Nc2ccccc2C)nc2sc3c(c2c1=O)CCCC3	none (no result: D2 ag-1, D2 antagonist, D2 PAM-1, D2 PAM-2)
CCOC(=O)c1cc2occc2n1Cc1ccc(F)cc1	D2 antagonist 34
COc1ccc(N2CCN(C(=O)C34CCC(C)(C(=O)C3)C4(C)C)CC2)cc1 (configuration not stated)	D2 antagonist 36.8
O=C(COC(=O)C1CCN(c2ccc(C(F)(F)F)cn2)CC1)Nc1ccc(Cl)cn1	none
CC1Oc2ccccc2N(CC(=O)NCc2ccccc2)C1=O (configuration not stated)	none
CCCCNC(=O)c1sc(=S)n2c1[nH]c(=O)c1ccccc12	D2 antagonist 32.7
Cc1c(C(=O)NCCCN2CCCC2=O)oc2ccc(S(=O)(=O)N3CCOCC3)cc12	D2 antagonist 44.3
Cc1n[nH]c(=S)n1/N=C/c1ccc(OCc2ccc(Cl)cc2Cl)cc1	D2 antagonist 31.3
O=C(Nc1ccc2c(c1)OCO2)c1cnn2cccnc12	D2 antagonist 69
CN(Cc1c(C(=O)N/N=C/c2ccc(F)cc2)nnn1-c1nonc1N)C1CCCCC1	none
COc1ccccc1N(C)S(=O)(=O)c1ccc(C(=O)NCC(C)C)cc1	none
CC(=O)c1ccc(NC(=O)c2ccc3nc(-c4ccco4)c(-c4ccco4)nc3c2)cc1	D2 PAM-2 76 (no result: D2 antagonist, D2 PAM-1, D2 ag-2)
